Screens (PubChem)
This is a sample that favours compounds with a hit; in the whole collection about 12% have one here.
JMJD2A Tudor: JMJD2A Tudor domain (human) inhibition; O75164; AlphaScreen JMJD2A-Tudor / H3K4me3 peptide binding; Potency, µM (top dose mostly 114 µM), hits mostly inhibitors; 4.4% of 390,000 active; AID 504339; also: nearly all actives have a fitted effect of over 50% in size
BAZ2B inh: inhibitors of human BAZ2B bromodomain | Q9UIF8 | AlphaScreen BAZ2B-H3K14Ac peptide displacement | Potency, µM (top dose mostly 114 µM), usual class: inhibitors | 4.4% of 360,000 active; also: nearly all actives have a fitted effect of over 60% in size
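Inhibition is scored as reduced AlphaScreen emission. The BAZ2B/b-H3(5-23)K14Ac complex (50 nM each) in PBS pH 7.4, 0.01% Tween-20 meets compound (up to 110 uM) for 30 min at RT before bead addition.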
L3MBTL1 inh: L3MBTL1 (human) inhibition; AID 485360; 0.66% of 230,000 active; Potency, µM (doses to about 57.1 µM), most hits filed as inhibitors; AlphaScreen L3MBTL1–H3K9me1 peptide binding; also: nearly all actives have a fitted effect of over 60% in size
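L3MBTL1 50 nM + b-AHA-H3(1-15)K9me1 75 nM, 30 min RT; compound added, 30 min RT; streptavidin donor/Ni-chelate acceptor beads 10 ug/mL each final, 30 min RT dark; AlphaScreen read.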
HP1b binding inh: inhibitors of HP1-beta chromodomain binding to methylated histone tails; P83916; AlphaScreen HP1-beta / biotin-H3K9me3 peptide binding; Potency, µM (series often up to 114 µM), actives largely listed as inhibitors; AID 540317; 0.56% of 390,000 active; also: nearly all actives have a fitted effect of over 70% in size
Target sequence (P83916 whole entry, looked up): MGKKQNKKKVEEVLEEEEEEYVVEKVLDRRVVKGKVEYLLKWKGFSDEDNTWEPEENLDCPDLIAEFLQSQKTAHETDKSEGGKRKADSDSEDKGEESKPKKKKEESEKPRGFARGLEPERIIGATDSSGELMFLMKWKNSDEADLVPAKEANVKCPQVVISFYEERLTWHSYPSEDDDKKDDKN
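AlphaScreen: HP1-beta (50 nM) preformed 30 min with biotin-H3(1-18)K9me3 peptide (50 nM) in PBS pH 7.4, 0.01% Tween-20. Compound added for 30 min at RT, then streptavidin donor/nickel chelate acceptor beads (10 ug/mL) for 30 min.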
G9a inh: G9a (human) methyltransferase inhibition. G9a H3K9 monomethylation, AlphaScreen, 2 h. Potency, µM (series often up to 102 µM), hits mostly inhibitors. 8.8% of 350,000 active. AID 504332; also: nearly all actives have a fitted effect of over 75% in size
Target sequence (Q96KQ7 913-1193 limits assumed): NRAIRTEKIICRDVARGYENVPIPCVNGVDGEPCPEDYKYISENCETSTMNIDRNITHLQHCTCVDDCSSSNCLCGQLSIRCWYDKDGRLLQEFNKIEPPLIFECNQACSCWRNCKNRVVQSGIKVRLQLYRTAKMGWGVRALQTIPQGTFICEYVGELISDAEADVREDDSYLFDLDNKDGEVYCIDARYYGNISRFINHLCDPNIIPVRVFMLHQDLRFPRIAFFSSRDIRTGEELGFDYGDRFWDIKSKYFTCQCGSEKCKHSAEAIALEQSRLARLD
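Enzyme 20 nM + cpd, 15 min RT; add b-H3K9 pep 500 nM / SAM 20 uM; 2 h RT; anti-H3K9me1 Ab 0.5 ug/mL + SA donor / anti-rabbit acceptor beads 20 ug/mL each, 10 min; AlphaScreen read.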
Sfp inh: Sfp phosphopantetheinyl transferase inhibition. Q9F4F7. Biochemical Sfp PPTase activity, qHTS. Potency, µM, usual class: inhibitors. 3.5% of 310,000 active. AID 1490;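 also: the enzyme is Sfp with the accession as filed and its product quenches rhodamine fluorescence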
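After 15 min at room temperature with compound, 15 nM Sfp received 5 uM rhodamine-CoA plus 12.5 uM BHQ-2-ybbR (50 mM Hepes pH 7.6, 10 mM MgCl2). Rate came from the fluorescence difference over 30 min, ex 525/em 598 nm.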
A number is an active result; – = inactive; ? = inconclusive; · = not tested or not shown; [ ] = dose if it differs, or a comment. Calls follow the shape of the dose curve; as a rule, active = well fitted curve in the direction sought with a large enough effect; inconclusive = small, poorly fitted or top-dose-only effect, or another doubt; inactive = no such curve, though single readings can be large; an effect the other way counts as inactive or inconclusive.

SMILES	JMJD2A Tudor	BAZ2B inh	L3MBTL1 inh	HP1b binding inh	G9a inh	Sfp inh
Cc1cccc(-c2c3c(=O)n(C)c(=O)n(C)c3cn2CCO)c1	–	–	–	–	22µM	–
CCc1nnc(NS(=O)(=O)c2ccc(N/C=C/C(=O)c3ccc(C)cc3)cc2)s1	?	50µM	–	–	40µM	–
Oc1cccc(/C=N/NC(=S)NCCN2CCOCC2)c1O	22µM	8.9µM	10µM	–	–[12.7 µM]	–
Cc1ccc(CNC(=O)c2nccnc2C(=O)O)cc1	?	–	·	–	50µM	–
Cc1ccc(-n2c(=O)c3ccc(C(=O)NCc4ccco4)cc3n(Cc3ccc(Cl)cc3)c2=O)cc1	–	·	·	–	–	·
CC1(C)CCC[C@@]2(C)C1CC[C@@](C)(O)[C@@H]2CC[C@@](C)(O)C1CO1 (stereo partly specified)	·	·	·	·	·	–
CCN(c1ccc(NC(=O)COC(=O)/C=C/c2cccs2)cc1)C(C)C	22µM	18µM	–	35µM	8.9µM	–
Cc1cc(OCC(C)C)ccc1/C(O)=C1/C(=O)C(=O)N(Cc2cccnc2)C1c1ccncc1 (stereo unspecified)	?	–	–	–	?	–
COC(=O)c1ccc(CSc2nc3c(cnn3-c3ccc(C)c(C)c3)c(=O)[nH]2)o1	50.1µM	–	–	–	–	–
COc1ccc(C(=N/O)/C(=N/O)c2ccc(OC)cc2)cc1	–	–	·	–	–[12.7 µM]	–
COc1cc(OC)c(NC(=O)C2=C(C)C(=O)OC23CCCCC3)cc1Cl	–	–	·	–	–	·
CCOC(=O)C1(C)/C(=N/Nc2ccccc2Cl)C(=O)C(=O)N1c1ccccc1 (stereo unspecified)	40µM	50µM	·	?	3.5µM	–
Cc1c(Cl)cccc1NC(=O)c1ncn[nH]1	25µM	20µM	·	–	11µM	–
COc1ccc(NC(=O)c2ccc3c(SCC(=O)O)c4c(nc3c2)CCCC4)cc1Cl	·	–	–	·	?	–
CCOc1ccc(Nc2nc(Cc3nnc(SCC(=O)N(CC)CC)n3C)cs2)cc1	–	?	–	–	–	32µM
O=C1C=C(c2c(O)ccc3ccccc23)c2ccccc2C1=O	40µM	·	·	25µM	·	·
O=C(/C=C/c1ccccc1)NC(=S)NNC(=O)c1cccnc1	–	–	–	–	22µM	–
CCOc1ccc(CN2CCSCC2)cc1	3.55µM	?	–	?	?	–
COc1ccccc1N1CCN(C(=O)c2ccc3c(c2)N(Cc2ccccc2)C(=O)c2ccccc2S3(=O)=O)CC1	–	–	·	–	–	·
O=C(Nc1ccccc1Cl)C1CCN(c2nc3ccccc3[nH]2)CC1	–	–	·	–	–	·
Cn1cccc1Cc1nnc(SCC(=O)N2CCCCCC2)n1-c1ccc(F)cc1	–	–	·	–	50.1µM	–
FC(F)(F)c1ccccc1-c1ccc2ncnc(NC3CCNCC3)c2c1	·	·	·	·	·	–
Cc1nc2ccc(NC(=O)Nc3ccnc4cccnc34)cc2o1	·	·	·	·	·	–
O=C(O)CC/C(=C\c1ccccc1[N+](=O)[O-])c1nc2ccccc2s1	–	–	–	–	–	–
COc1ccc(C(CCN2CCCC(C)C2)c2c(OC)cc(OC)c3c2OC(=O)CC3c2cc(OC)c(OC)c(OC)c2)cc1 (stereo unspecified)	–	–	·	–	–	–
SMILES	JMJD2A Tudor	BAZ2B inh	L3MBTL1 inh	HP1b binding inh	G9a inh	Sfp inh
O=C1Cc2ccccc2C(=O)N1CCc1ccccc1	–	–	–	–	32µM	–
Cc1cc(F)ccc1NS(=O)(=O)c1cccc2nsnc12	–	–	–	–	–	–
CCCSc1ncc(Cl)c(C(=O)N(Cc2ccc(N(C)C)cc2)C2CCS(=O)(=O)C2)n1 (stereo unspecified)	56.2µM	22.4µM	·	–	?	·
COC(=O)c1cccc(N2C(=O)C(Cl)=C(N3CCOCC3)C2=O)c1	–	–	–	–	50.1µM	–
COc1cccc(-c2nc(S(=O)(=O)c3ccccc3)c(N3CCC(C)CC3)o2)c1	?	?	·	–	18µM	·
O=C(Cc1nn[nH]n1)NCc1ccccc1Cl	–	50.1µM	?	–	–[12.7 µM]	–
CCC(Oc1ccccc1)C(=O)Nc1cc(-c2ccccc2OC)nn1-c1ccccc1 (stereo unspecified)	–	–	·	–	–	·
Cc1ccc(/C=N/Nc2nnc(Cc3ccccc3)c(=O)[nH]2)o1	–	?	–	–	–	–
